# From PubChem BioAssay AID463173 (ICCB-Longwood Screening Facility, Harvard Medical School, 2010)
# In all, about 52,000 compounds went through this assay and about 4,300 (8.3%) were called active. No stated cut-off is given here; in the data, active means survival mostly below about 52% (no sharp cut-off); inactive means mostly above about 56%. The list comes from a sample in which actives are over-represented; it also holds similar structures and randomly drawn compounds.
# Tested on: DeltatarO mutant
# Assay: S. aureus survival, RN4220 and DeltatarO strains – OD600, teichoic acid synthesis inhibitors, primary screen (AID 463173)
# Conditions: S. aureus RN4220 wild type/DeltatarO growth, OD600, 18 h, active compounds read low, screened at 18.75 µg/mL (by protocol)
row,Structure (SMILES),survival
1,CCOc1cccc(C2c3[nH]c4ccccc4c3CCN2C(=O)CCC2CCCC2)c1 (stereo not given),78% (inactive)
2,Cc1c(C(=O)Nc2ccc(Br)cc2F)oc2ccc(S(=O)(=O)N3CCCCC3)cc12,78% (inactive)
3,O=c1cc(-c2ccc(F)cc2)nc(SCc2nc(-c3ccccc3Cl)no2)[nH]1,117% (inactive)
4,Cn1nc(-c2ccc(OCC(=O)Nc3cccc(C(F)(F)F)c3)cc2)c2ccccc2c1=O,78% (inactive)
5,COc1cc(C(=O)Nc2ccccc2-c2nc(-c3ccc(C)cc3)no2)cc(OC)c1OC,53% (inactive)
6,COc1ccc(NC(=O)c2c(N)c(C(=O)c3ccc(C)cc3)n3ccccc23)cc1OC,82% (inactive)
7,O=C(NC1CCCCC1)c1ccc2c(c1)N(Cc1cccc(Cl)c1)C(=O)c1ccccc1S2=O (stereo not given),101% (inactive)
8,Oc1ccccc1C1OCC(C2CC=CCC2)CO1 (stereo not given),96% (inactive)
9,O=C(NCc1ccc2c(c1)CCN2C(=O)c1ccc(F)cc1)c1ccco1,115% (inactive)
10,NC(=O)CSc1ncnc2c1cnn2-c1ccccc1,82% (inactive)
11,Cc1ccc(C(=O)Nc2nnc(S(=O)(=O)N3CCc4ccccc43)s2)cc1,26% (active)
12,COc1ccc(CNC(=O)CCc2c(C)nc3c(c2C)c(=O)n(C)c(=O)n3C)cc1,115% (inactive)
13,CCCSc1ncc(Cl)c(C(=O)N(Cc2ccccc2)c2ccc(OC)cc2)n1,45% (active)
14,COc1ccc(C)cc1NC(=O)c1ccc2c(=O)n3c(nc2c1)CCCCC3,65% (inactive)
15,Cc1cccc2c1-c1sc(C(=O)NCCCN3CCN(c4ccccc4F)CC3)cc1CO2,63% (inactive)
16,CN(Cc1ccco1)S(=O)(=O)c1nnc(NC(=O)c2cccc(Cl)c2)s1,5% (active)
17,CCc1ccc(NCc2cc3cc4c(cc3n(CC(=O)Nc3ccc(Cl)cc3)c2=O)OCO4)cc1,135% (inactive)
18,O=C(CSc1nc2c([nH]c3ccccc32)c(=O)n1-c1cccc(Cl)c1)c1ccccc1,47% (active)
19,O=c1c2oc3ccccc3c2n(Cc2cccc(C(F)(F)F)c2)c(=O)n1Cc1ccc2c(c1)OCO2,108% (inactive)
20,Cc1cccc(NC(=O)CN2C(=O)CSc3ccc(S(=O)(=O)N4CCCC4)cc32)c1C,92% (inactive)
21,O=C(CSc1ncc2c(n1)-c1ccccc1N(Cc1ccc(F)cc1)S2(=O)=O)c1ccc(Cl)cc1,89% (inactive)
22,O=c1c2c(-c3ccc(Cl)cc3)ccnc2[nH]n1-c1ccccc1,67% (inactive)
23,CCCCCNC(=O)c1ccc2c(c1)ncn2-c1cccc(C)c1,0% (active)
24,CCC(C)NC(=O)c1ccc(Cn2c(=O)c3cccn3c3cccnc32)cc1 (stereo not given),116% (inactive)
25,O=C(Cc1ccc(-c2ccccc2)cc1)NCCS(=O)(=O)N1CCN(c2ccccc2)CC1,122% (inactive)
